# A number with no mark means an inactive call. Records with an inconclusive call do not appear. Entries that show only a call come without a potency. The source made the active and inactive calls. Unless noted, calls follow the shape of the full dose curve.
# Key:
# [1] = Nuclear factor erythroid 2-related factor 2/antioxidant responsive element (Nrf2/ARE) small molecule agonists: qHTS cell viability counter screen in human keratinocytes (AID 1919968; active = well fitted curve in the direction sought with a large enough effect in the repeat runs; an effect the other way counts as inactive or inconclusive; also: nearly all actives have a fitted effect of over 55% in size; also: potency is read from the fitted curve at half-maximal effect)
# Outline: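 Viability counter-screen: KeratinoSens reporter cells, DMSO-delivered compounds, 23 h at 37 C, CellTiter-Fluor fluorescence.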
# [2] = Nuclear factor erythroid 2-related factor 2/antioxidant responsive element (Nrf2/ARE) small molecule agonists: luciferase reporter gene qHTS assay in human keratinocytes (AID 1919969); also: nearly all actives have a fitted effect of over 35% in size; also: potency is read from the fitted curve at half-maximal effect
# [3] = molecular target: KiSS-1 receptor (Homo sapiens) (UniProt Q969F8); experiment: Human kisspeptin (KISS1R) small molecule agonists, calcium flux assay in KISS1R-HEK293 cells (AID 1920064; active = well fitted curve in the direction sought with a large enough effect in the repeat runs; an effect the other way counts as inactive or inconclusive)
# KiSS-1 receptor (Homo sapiens), sequence (Q969F8 whole entry, looked up): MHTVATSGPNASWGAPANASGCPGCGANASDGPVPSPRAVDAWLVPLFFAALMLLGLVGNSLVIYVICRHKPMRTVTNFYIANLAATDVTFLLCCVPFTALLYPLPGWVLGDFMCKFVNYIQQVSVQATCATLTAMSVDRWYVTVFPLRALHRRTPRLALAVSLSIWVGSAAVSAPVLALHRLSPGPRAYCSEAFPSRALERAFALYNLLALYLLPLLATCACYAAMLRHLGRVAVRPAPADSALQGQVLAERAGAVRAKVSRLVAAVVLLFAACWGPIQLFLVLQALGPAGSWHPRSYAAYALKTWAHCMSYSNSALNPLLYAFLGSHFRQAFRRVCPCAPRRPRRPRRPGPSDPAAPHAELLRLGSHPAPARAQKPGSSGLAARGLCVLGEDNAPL
# Outline: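 Intracellular calcium mobilization in KISS1R-HEK293 cells was recorded by fluorescence (Ex/Em 480/540) for 3 min following compound addition to cells pre-loaded 1 h with calcium dye.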
# [4] = G protein-coupled receptor (GPCR) small molecule agonists, calcium flux assay: HEK293 wild type cell line counter screen (AID 1920065)
# Outline: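 In this agonist-mode screen, ATP is the positive control and DMSO the vehicle. Cells grow 18 h before a 1 h dye incubation at 37 C; signal is taken at Ex/Em 480/540 over 3 min.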
# [5] = p53 small molecule agonists, cell-based qHTS assay with human liver microsomes (AID 1963577)
# Outline: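 p53RE-bla reporter cells were pre-incubated 5 h at 37 C, then treated with compounds plus human liver microsomes (0.5 mg/mL final) and NADPH (0.5 mg/mL final) for 16 h at 37 C. Beta-lactamase activity was read by LiveBLAzer fluorescence after 2 h at room temperature.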
# [6] = p53 small molecule agonists, cell-based qHTS assay with rat liver microsomes (AID 1963578)
# Outline: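 p53RE-bla cells were exposed to compounds together with rat liver microsomes (0.5 mg/mL final) and NADPH (0.5 mg/mL final) for 16 h at 37 C, then read by LiveBLAzer beta-lactamase fluorescence after 2 h at room temperature.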
# [7] = p53 small molecule agonists, cell-based qHTS assay with human liver microsomes: qHTS cell viability counter screen (AID 1963579); also: nearly all actives have a fitted effect of over 45% in size; also: potency is read from the fitted curve at half-maximal effect
# Outline: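 p53RE-bla cells (4,000/well) were pre-incubated 5 h at 37 C, then given compounds in DMSO plus human liver microsomes (0.5 mg/mL final) and NADPH (0.5 mg/mL final) for 16 h at 37 C. Viability was read by CellTiter-Glo luminescence.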
# [8] = p53 small molecule agonists, cell-based qHTS assay with rat liver microsomes: qHTS cell viability counter screen (AID 1963580); also: nearly all actives have a fitted effect of over 45% in size; also: potency is read from the fitted curve at half-maximal effect
# Outline: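 p53RE-bla HCT-116 cells were exposed 16 h at 37 C to compounds with rat liver microsomes (0.5 mg/mL) and NADPH (0.5 mg/mL). Viability was measured in the same wells as ATP content by CellTiter-Glo luminescence.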
# [9] = p53 small molecule agonists, cell-based qHTS assay (AID 1963582; active = well fitted activation curve with a large enough effect in the signal ratio in the repeat runs, not every such curve was filed as active; the % refers to the signal ratio)
# Outline: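 Agonist activity was scored from beta-lactamase FRET fluorescence in p53RE-bla cells treated 16 h at 37 C with compounds in DMSO, substrate incubation being 2 h at room temperature.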
# [10] = molecular target: 5-hydroxytryptamine receptor 2A (Homo sapiens) (UniProt P28223); experiment: 5-hydroxytryptamine receptor 2A (HTR2A) small molecule antagonists, cell-based qHTS assay (AID 1963586); also: nearly all actives have a fitted effect of over 45% in size
# 5-hydroxytryptamine receptor 2A (Homo sapiens), sequence (P28223 whole entry, looked up): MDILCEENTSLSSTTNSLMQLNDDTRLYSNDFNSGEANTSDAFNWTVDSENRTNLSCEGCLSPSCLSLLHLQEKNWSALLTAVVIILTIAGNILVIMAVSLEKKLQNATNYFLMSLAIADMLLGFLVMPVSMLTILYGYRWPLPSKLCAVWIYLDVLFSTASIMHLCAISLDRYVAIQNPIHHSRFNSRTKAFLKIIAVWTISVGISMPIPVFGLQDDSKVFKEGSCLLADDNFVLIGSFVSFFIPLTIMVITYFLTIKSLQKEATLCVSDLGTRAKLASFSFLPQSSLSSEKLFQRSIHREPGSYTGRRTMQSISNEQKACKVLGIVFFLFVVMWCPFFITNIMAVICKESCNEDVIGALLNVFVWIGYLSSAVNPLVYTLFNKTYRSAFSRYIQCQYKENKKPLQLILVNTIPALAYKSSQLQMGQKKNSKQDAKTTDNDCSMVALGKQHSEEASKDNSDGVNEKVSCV
# Outline: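 Antagonist-mode intracellular calcium assay: DOI (4 nM) added after 5 min compound pre-incubation at room temperature to dye-loaded HTR2A-CHO cells. Fluorescence followed for 3 min, sampled every second.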
# [11] = molecular target: 5-hydroxytryptamine receptor 2A (Homo sapiens) (UniProt P28223); experiment: 5-hydroxytryptamine receptor 2A (HTR2A) small molecule agonists, cell-based qHTS assay (AID 1963587); also: nearly all actives have a fitted effect of over 30% in size
# Outline: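 CHO cells stably expressing human HTR2A, plated 18 h, loaded with calcium dye 1 h at 37 C. Agonist mode: compounds added and intracellular calcium fluorescence recorded kinetically for 2 min at 1 sec intervals.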
# [12] = molecular target: Muscarinic acetylcholine receptor M1 (Homo sapiens) (UniProt P11229); experiment: Cholinergic receptor muscarinic 1 (CHRM1) small molecule antagonists, cell-based qHTS assay (AID 1963588); also: nearly all actives have a fitted effect of over 40% in size; also: potency is read from the fitted curve at half-maximal effect
# Muscarinic acetylcholine receptor M1 (Homo sapiens), sequence (P11229 whole entry, looked up): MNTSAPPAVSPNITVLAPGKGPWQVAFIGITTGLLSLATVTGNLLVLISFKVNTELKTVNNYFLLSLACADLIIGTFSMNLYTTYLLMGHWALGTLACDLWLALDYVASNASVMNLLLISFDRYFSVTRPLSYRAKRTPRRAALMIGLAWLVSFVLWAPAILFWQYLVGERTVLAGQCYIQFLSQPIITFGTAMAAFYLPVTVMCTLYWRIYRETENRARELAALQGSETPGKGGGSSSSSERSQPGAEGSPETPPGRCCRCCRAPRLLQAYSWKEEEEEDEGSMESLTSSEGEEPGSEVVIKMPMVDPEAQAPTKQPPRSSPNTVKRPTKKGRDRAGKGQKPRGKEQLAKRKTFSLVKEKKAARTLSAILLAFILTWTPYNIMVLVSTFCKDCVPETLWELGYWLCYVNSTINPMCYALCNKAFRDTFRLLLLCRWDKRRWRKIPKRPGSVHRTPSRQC
# Outline: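 CHRM1-CHO calcium-flux assay, antagonist mode. Cells were seeded 18 h, dye-loaded 1 h at 37 C and given compound for 5 min at RT, then acetylcholine was added at 50nM. FDSS fluorescence was read 3 min; 15 concentrations, three runs.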
# [13] = molecular target: Muscarinic acetylcholine receptor M1 (Homo sapiens) (UniProt P11229); experiment: Cholinergic receptor muscarinic 1 (CHRM1) small molecule agonists, cell-based qHTS assay (AID 1963589); also: nearly all actives have a fitted effect of over 35% in size
# Outline: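 Stable CHRM1-CHO cells (human receptor) were incubated 18 h, dye-loaded for 1 h at 37 C and exposed to test compounds for agonist activity, with calcium-dependent fluorescence followed kinetically.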
# [14] = cAMP Responsive Elements (CRE) small molecule agonists, cell-based qHTS assay (AID 1963590)
# Outline: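 FRET-based beta-lactamase readout (LiveBLAzer B/G, 2 h RT) quantified CRE activation in HEK 293T CRE-bla cells after 3 h treatment with DMSO-dissolved compounds.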
# [15] = cAMP Responsive Elements (CRE) small molecule antagonists, cell-based qHTS assay (AID 1963591; active = well fitted inhibition curve with a large enough effect in the signal ratio in the repeat runs, not every such curve was filed as active; the % refers to the signal ratio; also: potency is read from the fitted curve at half-maximal effect)
# Outline: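 qHTS in CRE-bla HEK 293T cells: compound in DMSO, then 0.25 uM NKH477 (final), 3 h at 37 °C/5% CO2; beta-lactamase FRET read-out after 2 h substrate incubation.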
# [16] = molecular target: Beta-2 adrenergic receptor (Homo sapiens) (UniProt P07550); experiment: Adrenergic beta2 receptor (ADRB2) small molecule antagonists, cell-based qHTS assay (AID 1963592); also: series mostly up to about 92 µM; nearly all actives have a fitted effect of over 50% in size
# Beta-2 adrenergic receptor (Homo sapiens), sequence (P07550 whole entry, looked up): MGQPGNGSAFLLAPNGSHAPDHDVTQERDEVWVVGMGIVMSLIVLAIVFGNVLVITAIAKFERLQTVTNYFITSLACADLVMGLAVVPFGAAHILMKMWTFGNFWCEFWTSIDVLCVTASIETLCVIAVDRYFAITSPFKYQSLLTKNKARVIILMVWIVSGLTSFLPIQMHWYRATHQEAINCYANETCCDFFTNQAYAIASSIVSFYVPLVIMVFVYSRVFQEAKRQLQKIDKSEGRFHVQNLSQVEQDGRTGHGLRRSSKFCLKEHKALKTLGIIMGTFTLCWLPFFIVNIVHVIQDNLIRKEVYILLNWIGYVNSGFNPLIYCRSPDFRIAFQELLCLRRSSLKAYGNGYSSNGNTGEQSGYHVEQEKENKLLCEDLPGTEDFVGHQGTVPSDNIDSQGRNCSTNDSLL
# Outline: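 Cells (CHO, stable ADRB2 overexpression) incubated 18-20hr at 37C; compounds added from DMSO; agonist mix (1nM isoproterenol, 100uM IBMX, 25uM Ro-20-1724) added; 0.5hr RT; d2-cAMP and anti-cAMP-cryptate added; 1hr RT; 665/615 nm read.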
# [17] = molecular target: Beta-2 adrenergic receptor (Homo sapiens) (UniProt P07550); experiment: Adrenergic beta2 receptor (ADRB2) small molecule agonists, cell-based qHTS assay (AID 1963593);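 also: CHO cells stably overexpressing human ADRB2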
# Outline: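 CHO cells stably over-expressing ADRB2 were plated overnight at 37C, then dosed with compounds plus a stimulation mix containing 100uM IBMX and 25uM Ro-20-1724 for 0.5hr at room temperature. cAMP was measured by HTRF competition, 1hr.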
# [18] = molecular target: D(2) dopamine receptor (Homo sapiens) (UniProt P14416); experiment: Dopamine D2 receptor (DRD2) small molecule agonists, cell-based qHTS assay (AID 1963594); also: nearly all actives have a fitted effect of over 35% in size
# D(2) dopamine receptor (Homo sapiens), sequence (P14416 whole entry, looked up): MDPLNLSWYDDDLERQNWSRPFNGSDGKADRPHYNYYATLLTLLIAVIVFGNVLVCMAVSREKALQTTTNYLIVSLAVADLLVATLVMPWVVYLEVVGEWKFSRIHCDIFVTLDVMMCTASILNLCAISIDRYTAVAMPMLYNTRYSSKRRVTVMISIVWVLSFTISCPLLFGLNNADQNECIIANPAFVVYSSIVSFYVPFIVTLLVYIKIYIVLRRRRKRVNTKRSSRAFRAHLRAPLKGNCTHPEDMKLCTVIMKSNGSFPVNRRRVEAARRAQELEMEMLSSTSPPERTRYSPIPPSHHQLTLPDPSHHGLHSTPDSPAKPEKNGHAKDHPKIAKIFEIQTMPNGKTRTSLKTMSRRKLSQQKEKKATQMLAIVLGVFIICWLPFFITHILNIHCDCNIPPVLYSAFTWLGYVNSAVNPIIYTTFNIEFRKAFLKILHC
# Outline: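 HEK293 cells stably expressing human DRD2, pre-treated with PDE inhibitor Ro20-1724 (0.1 mM final) and compound 10 min at room temperature, then stimulated with NKH477 (200nM […]) for 30 min. cAMP read by HTRF (665/620 nm).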
# [19] = molecular target: D(2) dopamine receptor (Homo sapiens) (UniProt P14416); experiment: Dopamine D2 receptor (DRD2) small molecule antagonists, cell-based qHTS assay (AID 1963595; active = well fitted inhibition curve with a large enough effect in the signal ratio in the repeat runs, with a control signal flat; the % refers to the signal ratio; also: potency is read from the fitted curve at half-maximal effect)
# Outline: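 HTRF cAMP read-out at 665 and 620 nm emission (340 nm excitation). Antagonist mode: compounds were tested against 12 nM quinpirole in DRD2-HEK293 cells, with 200 nM NKH477 raising cAMP and 0.1 mM Ro20-1724 blocking its breakdown.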
# [20] = p53 small molecule agonists, cell-based qHTS assay: qHTS cell viability counter screen (AID 1963581); also: nearly all actives have a fitted effect of over 45% in size
# Outline: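 Compounds are pinned onto HCT-116 p53RE-bla cells and left 16 h at 37 C. Following the reporter FRET read, ATP is quantified by CellTiter-Glo luminescence after 30 min at room temperature.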
smiles,measurement,setting,value
CC1=C(C(=O)O)N2C(=O)[C@@H](N)[C@H]2SC1,"activity change, negative = cytotoxicity",[1],0.0817% [at 19 µM]
same,"activity, positive = activation",[2],-0.189% [at 19 µM]
same,activation,[3],0.11% [at 15.8 µM]
same,activation,[4],-0.375% [at 11.8 µM]
same,activation,[5],-0.214% [at 13.5 µM]
same,activation,[6],-0.0529% [at 13.6 µM]
same,"activity change, negative = cytotoxicity",[7],0.455% [at 13.5 µM]
same,"activity change, negative = cytotoxicity",[8],4.3e-05% [at 13.5 µM]
same,activation,[9],0.428% [at 13.5 µM]
same,"activity, negative = inhibition",[10],25.1% [at 12.7 µM]
same,activation,[11],1.93% [at 15.9 µM]
same,"activity, negative = inhibition",[12],-6.26% [at 12.6 µM]
same,activation,[13],0% [at 15.8 µM]
same,activation,[14],-0.165% [at 19 µM]
same,"activity change, negative = inhibition",[15],-4.67% [at 18.9 µM]
same,"activity change, negative = inhibition",[16],2.77% [at 19 µM]
same,activation,[17],0.75% [at 19 µM]
same,activation,[18],-15.4% [at 19 µM]
same,"activity change, negative = inhibition",[19],-2.19% [at 18.9 µM]
C[N+](C)(C)CC1CO1 (centres undefined),Potency,[1],inactive
same,Potency,[2],inactive
same,Potency,[3],inactive
same,Potency,[4],inactive
same,Potency,[5],inactive
same,Potency,[6],inactive
same,Potency,[7],inactive
same,Potency,[8],inactive
same,Potency,[9],inactive
same,Potency,[10],inactive
same,Potency,[11],inactive
same,Potency,[12],inactive
same,Potency,[14],inactive
same,Potency,[15],inactive
same,Potency,[16],inactive
same,Potency,[19],inactive
C[C@]12C=CC(=O)C=C1CC[C@@H]1[C@@H]2CC[C@@]2(C)[C@H]1CC[C@]2(C)O,Potency,[1],inactive
same,Potency,[2],inactive
same,Potency,[3],inactive
same,Potency,[4],inactive
same,Potency,[5],inactive
same,Potency,[6],inactive
same,Potency,[7],inactive
same,Potency,[8],inactive
same,Potency,[9],inactive
same,Potency,[10],inactive
same,Potency,[11],inactive
same,Potency,[12],inactive
same,Potency,[13],inactive
same,Potency,[16],inactive
same,Potency,[18],inactive
same,Potency,[19],inactive
CCOP(=S)(OCC)Oc1cc(-c2ccccc2)on1,Potency,[1],inactive
same,Potency,[2],inactive
same,Potency,[3],inactive
same,Potency,[4],inactive
same,Potency,[7],inactive
same,Potency,[8],inactive
same,Potency,[20],inactive
same,Potency,[9],inactive
same,Potency,[10],inactive
same,Potency,[11],inactive
same,Potency,[12],inactive
same,Potency,[13],inactive
same,Potency,[16],inactive
same,Potency,[18],inactive
same,Potency,[19],inactive
CCCCCCCCCC[N+](C)(C)CCCCCCCCCC,Potency,[1],27.3 µM (active)
same,Potency,[2],inactive
same,Potency,[3],inactive
same,Potency,[4],inactive
same,Potency,[5],inactive
same,Potency,[6],inactive
same,Potency,[8],45.8 µM (active)
same,Potency,[10],inactive
same,Potency,[12],10.6 µM (active)
same,Potency,[13],inactive
same,Potency,[15],43.3 µM (active)
same,Potency,[18],inactive
same,Potency,[19],27.3 µM (active)
ClC(Br)Br,Potency,[1],inactive
same,Potency,[2],inactive
same,Potency,[3],inactive
same,Potency,[4],inactive
same,Potency,[6],inactive
same,Potency,[7],inactive
same,Potency,[8],inactive
same,Potency,[20],inactive
same,Potency,[9],inactive
same,Potency,[11],inactive
same,Potency,[12],inactive
same,Potency,[13],inactive
same,Potency,[14],inactive
same,Potency,[15],inactive
same,Potency,[17],inactive
same,Potency,[18],inactive
same,Potency,[19],inactive
[Cl][Sn]([c]1ccccc1)([c]1ccccc1)[c]1ccccc1,Potency,[1],1.03 µM (active)
same,Potency,[2],0.58 µM (active)
same,activation,[3],2.74% [at 15.8 µM]
same,activation,[4],4.28% [at 11.8 µM]
same,activation,[6],-5.37% [at 13.6 µM]
same,Potency,[7],6.14 µM (active)
same,Potency,[8],6.14 µM (active)
same,"activity, negative = inhibition",[10],-29.3% [at 12.7 µM]
same,"activity, negative = inhibition",[12],-4.75% [at 12.6 µM]
same,activation,[13],2.71% [at 15.8 µM]
same,"activity change, negative = inhibition",[16],1.04% [at 19 µM]
same,activation,[18],8.68% [at 19 µM]
same,Potency,[19],7.3 µM (active)
